Compound activity as filed in PubChem.
Tb PYK inh = qHTS of Trypanosoma Brucei Inhibitors; Potency, µM (highest dose often 76.8 µM), hits mostly inhibitors; TbPYK enzyme, Kinase-Glo Plus ATP luminescence, 45 min; 410,000 tested, 0.12% active; AID 624173, 2012; pyruvate kinase (Trypanosoma brucei), Q57TT1; note: nearly all actives have a fitted effect of over 50% in size
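Quantitative HTS: titrated library compounds versus trypanosomal pyruvate kinase in TEA buffer (pH 7.2) containing KCl, MgCl2, BSA and Tween-20. Reactions were initiated with ADP, 130 uM final. Kinase-Glo Plus luminescence was read after 45 min at RT.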
FBPA Giardia inh = qHTS Assay for Inhibitors of Fructose-1,6-bisphosphate Aldolase from Giardia Lamblia; Potency, µM (series often up to 59.6 µM), actives largely listed as inhibitors; A8B2U2; purified Giardia FBPA; 290,000 tested, 0.71% active; note: nearly all actives have a fitted effect of over 55% in size
Target sequence (A8B2U2 whole entry, looked up): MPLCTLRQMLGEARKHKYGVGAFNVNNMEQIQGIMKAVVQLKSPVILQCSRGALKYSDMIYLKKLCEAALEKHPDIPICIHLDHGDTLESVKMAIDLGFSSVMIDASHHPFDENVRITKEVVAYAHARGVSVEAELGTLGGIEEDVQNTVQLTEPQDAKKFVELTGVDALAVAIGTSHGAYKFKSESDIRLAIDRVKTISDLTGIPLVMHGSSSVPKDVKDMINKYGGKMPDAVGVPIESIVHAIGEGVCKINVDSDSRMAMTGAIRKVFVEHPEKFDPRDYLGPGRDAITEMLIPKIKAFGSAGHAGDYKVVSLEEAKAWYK
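40 nM FBPA preincubated 10 min at RT with compound (up to 57.5 uM final), then substrate plus GAPDH/TPI/NAD/arsenate coupling and diaphorase/resazurin added. Fluorescence read after 20 min at RT, 525/598 nm.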
CHX counter = Cycloheximide Counterscreen for Small Molecule Inhibitors of Shiga Toxin. cell reporter, cycloheximide protein synthesis inhibition counterscreen. max response, %. 300,000 tested, 12% active; in the data active = max response mostly above about 13%, no sharp cut-off; inactive = mostly below about 14%; note: read at 38.3 µM for the half of the compounds with a filed dose
Shiga inhibitor = A qHTS for Small Molecule Inhibitors of Shiga Toxin | 290,000 tested, 9.2% active | inhibition, % at 38.7 µM | Vero cells, Shiga toxin protein synthesis inhibition reporter; in the data active = inhibition mostly above about 28%, no sharp cut-off; inactive = mostly below about 43%
LmPK inhibitor = qHTS Assay for Inhibitors of Leishmania Mexicana Pyruvate Kinase (LmPK) | AID 1721, 2009 | purified LmPK, Kinase-Glo ATP luminescence, 1 h | Potency, µM (highest dose often 57.5 µM), hits mostly inhibitors | 290,000 tested, 0.37% active
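Purified LmPK (0.1 nM) converted ADP (0.1 mM) to ATP with PEP (0.5 mM) in imidazole buffer pH 7.2 with KCl and MgCl2, 1 h at room temperature. ATP was read by Kinase-Glo luminescence; data normalized to uninhibited and no-enzyme controls.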
RE007 growth inh = qHTS Assay for Inhibitors of the HIV-1 protein Vpr | S. pombe RE007 Vpr strain, BacTiter-Glo ATP luminescence, 24 h | Potency, µM (doses to about 92.2 µM), hits mostly inhibitors | 360,000 tested, 0.21% active | AID 651644, 2012; active = well fitted falling curve with a large enough effect; inconclusive = small, poorly fitted or top-dose-only effect; inactive = no such curve, though single readings can be large or run the other way; note: nearly all actives have a fitted effect of over 50% in size
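Fission yeast strain RE007, carrying one chromosomally integrated HIV-1 vpr copy, was seeded at OD 0.01 in PMG+AL medium with 23 nL pinned compound. After 24 h at 30 °C and 99% humidity, viability was read by BacTiter-Glo luminescence.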
Hits are given with their value; . = inactive; ? = inconclusive; / = not tested or not shown; [ ] = dose if it differs, or a comment. The full list was thinned out, with hits kept by preference. Unless noted, calls come from the whole dose curve; as a rule, active = well fitted curve in the direction sought with a large enough effect; inconclusive = small, poorly fitted or top-dose-only effect, or another doubt; inactive = no such curve, though single readings can be large; an effect the other way counts as inactive or inconclusive.

SMILES | Tb PYK inh | FBPA Giardia inh | CHX counter | Shiga inhibitor | LmPK inhibitor | RE007 growth inh
Cc1ccc(-n2c(=O)c3c(cnn3C)n(CC(=O)Nc3c(C)cccc3C)c2=O)cc1 | . | / | / | / | / | /
Cc1cc(NC(=O)c2cc3cc([N+](=O)[O-])ccc3s2)no1 | . | / | / | / | / | .
CCN1CC(CNC(=O)c2ccc3nc(Cc4cccc(Cl)c4)oc3c2)CC1=O (stereo not given) | . | . | . | . | . | .
O=C1c2oc3ccccc3c(=O)c2C(c2ccc(O)cc2)N1Cc1ccc2c(c1)OCO2 (stereo not given) | . | / | / | / | / | /
CCn1cc2nc(SCC(=O)Nc3ccccc3C(F)(F)F)n(Cc3ccc(C)cc3)c(=O)c2n1 | . | / | / | / | / | /
COc1ccc(C(=O)/C=C/c2ccccc2)c(OC)c1 | . | . | 32 | 54 | . | .
CN(C)c1ccc(/C=N/N=C2/NC(=O)/C(=C/c3ccc([N+](=O)[O-])cc3)S2)cc1 | . | . | 28 | 54 | . | .
CCN(C(=O)Cn1c(=O)n(-c2ccccc2)c(=O)c2ccc(C(=O)NCc3ccc4c(c3)OCO4)cc21)c1cccc(C)c1 | . | / | / | / | / | /
CCCCN(Cc1cccs1)S(=O)(=O)c1cc(-c2cc(C)no2)ccc1C | . | / | / | / | / | /
CC1CC(C)CN(c2nc(N(C)c3ccccc3)nc(N)c2[N+](=O)[O-])C1 (stereo not given) | . | . | . | . | . | .
Cc1cccc(N(C(=O)Nc2ccccc2)C2=NCC(C)S2)c1 (stereo not given) | . | . | 30 | 66 | . | .
CCC(C)(C)NC(=O)CN(C(=O)CCC(=O)Nc1nccs1)c1ccc2c(c1)OCCO2 | . | . | 50.9 | 57.4 | . | .
CN(C)/C=N/c1ncnc2c1cnn2-c1ccc(C(F)(F)F)cn1 | . | . | 41 | 77 | . | .
CN(C)c1ccc(/C=C/c2cccc[n+]2[O-])cc1 | . | . | 33 | 59 | . | .
COc1ccc2cnn(-c3ccc(C)cc3)c(=O)c2c1OC | . | . | 102.4 | 153.5 | . | .
CC(/C=C/c1ccc(N(C)C)cc1)=N/N=C1/NC(=O)CC(C(=O)Nc2ccc(Cl)cc2)S1 (stereo not given) | . | . | 48 | 60 | . | .
Cc1nc(-c2ccccc2)nc2[nH]c(=O)n(-c3ccccc3)c(=O)c12 | . | . | 31.0 | 54.1 | . | .
CCCCCCCCCCOc1cc(OCCCCCCCCCC)cc(N(CC(=O)O)CC(=O)O)c1 | / | . | . | . | / | /
NS(=O)(=O)c1ccc(CCNC(=O)CCCOc2ccccc2)cc1 | . | . | . | . | . | .
O=C(CSc1ccc(-c2cccs2)nn1)Nc1cccc(F)c1 | . | / | / | / | / | /
Cc1cc(N=Nc2ccc(C)c(N=Nc3cc(C)c(N)cc3N)c2)c(N)cc1N | . | ? | 62 | 76 | 20µM | .
O=C(/C=C/c1ccc([N+](=O)[O-])cc1)NC1CC2CCC1C2 (stereo not given) | . | . | 43.2 | 48.8 | . | .
c1ccc2[nH]c(CCCCc3nc4ccccc4[nH]3)nc2c1 | . | . | . | . | . | .
CCOC(=O)N1CCN(CCC(=O)c2ccc(OC)cc2)CC1 | . | . | . | . | . | 28µM
CCOc1ccc(Sc2cc(C(=O)NCCCOC)c3ccccc3n2)cc1 | . | / | / | / | / | /
SMILES | Tb PYK inh | FBPA Giardia inh | CHX counter | Shiga inhibitor | LmPK inhibitor | RE007 growth inh
CCOc1ccccc1OCCC(=O)Nc1ccc2c(c1)OCO2 | . | / | / | / | / | .
Cc1ccc2c(=O)c(C(=O)c3ccc(F)cc3)cn(CC(=O)NCc3ccccc3Cl)c2n1 | . | / | / | / | / | /
O=C(NC(=S)N1CCCc2ccccc21)c1ccc(Br)cc1 | . | . | 22 | . | . | .
COc1cccc(C(=O)O/N=C(\C)c2cnccn2)c1 | . | . | 19 | . | ? | .
CCOC(=O)Cc1csc(NC(=O)Nc2cccs2)n1 | . | . | 37 | 48 | . | .
COC(=O)c1ccc(NC(=O)Cn2nnc3ccccc32)cc1 | . | . | 37.7 | 66.8 | . | .
COc1ccc(CNC(=O)COC(=O)C2=COCCO2)cc1 | . | . | . | . | . | .
Cc1cccc(NC(=O)c2cc3cc([N+](=O)[O-])ccc3s2)n1 | . | . | 19 | . | . | .
COc1ccccc1NC(=O)COC(=O)c1cc2ccccc2cc1O | . | / | / | / | / | .
CN1C(=O)C2C(c3ccc(N(C)C)cc3)=NN(Cc3ccccc3)C2C1=O (stereo not given) | . | . | . | . | . | .
Clc1ccc(C2=Nc3cc(Cl)ccc3OC2)cc1 | . | . | 27 | 60 | . | .
O=C1CN(C(=O)c2ccc(S(=O)(=O)N3CCCCC3)cc2)C(c2ccc(F)cc2)c2cc(Br)ccc2N1 (stereo not given) | . | / | / | / | / | /
COc1ccc(C(=O)OCC(=O)NC2CC2)cc1F | . | / | / | / | / | .
CCOc1ccc(C(=O)Nc2ccc3nc(N4CCN(CC)CC4)cc(C)c3c2)cc1 | . | . | . | . | . | .
COc1cc(/C=N/N=C(\N)c2nonc2N)ccc1O | . | . | 24.4 | 61.3 | . | .
COc1ccc(-c2ccc(SCC(=O)NCC3CCCO3)nn2)cc1OC (stereo not given) | . | . | 21 | . | . | .
CCOC(=O)OCC1OC(C#Cc2ccccc2)C=CC1OC(=O)OCC (stereo not given) | / | .[12.9 µM] | / | / | / | /
O=C(NC1CCCC1)C(c1ccccc1)N(C(=O)c1csnn1)c1ccccc1F (stereo not given) | . | . | . | . | . | .
O=C(NCCc1cccs1)c1ccc(Cl)c(Cl)c1 | . | . | 44 | 72 | . | .
Cc1ccc(Cn2nnc3c(=O)[nH]c(C(=O)NCc4ccco4)nc32)cc1 | . | . | 25 | 111 | . | .
CCOC(=O)Cn1cnc2c(nnn2-c2ccc(F)cc2)c1=O | . | . | . | . | . | .
COc1cccc(/C=N/N2CCN(C)CC2)c1 | . | . | 29 | . | . | .
CN(C)/C=C1\C(=O)N(c2ccc(Cl)cc2)CS1(=O)=O | . | . | 36.3 | 85.9 | . | .
O=c1[nH]c(=O)n(-c2ccc(Br)cc2)c(O)c1C=NC(CO)(CO)CO | . | . | . | . | . | .
CSc1ncccc1C(=O)OCc1ccccc1F | . | . | 21.8 | 66.5 | . | .
O=[N+]([O-])c1cc(-c2nc(-c3ccco3)no2)ccc1NCc1ccccc1 | . | / | / | / | / | /
O=C(CCCn1c(=O)c2cccn2c2ccccc21)Nc1cccc(Cl)c1 | . | / | / | / | / | /
Cc1ccc(-c2nc(C#N)c(N3CCCCC3)o2)cc1 | . | . | . | . | . | .
O=C(CN1CCOCC1)Nc1ccc(C2CCCCC2)cc1 | . | . | 39 | . | . | .
